Data taken from PubChem BioAssay (NCATS).
Results filed as inconclusive are left out. Entries that show only a call come without a potency. Active and inactive are the calls of the source. Calls come from the whole dose curve; as a rule, active = well fitted inhibition curve with a large enough effect; inconclusive = small, poorly fitted or top-dose-only effect; inactive = flat fitted curve, though single readings scatter.

The compounds below were run against Voltage-gated inwardly rectifying potassium channel KCNH2 (Homo sapiens) (UniProt Q12809) (assay: qHTS Assay for Small Molecule Inhibitors of the Human hERG Channel Activity (AID 588834;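 note: lower thallium flux fluorescence means stronger hERG block; nearly all actives have a fitted effect of over 50% in size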)). Conditions: U2OS BacMam hERG, FluxOR thallium flux fluorescence; series mostly up to 46.1 µM.
Voltage-gated inwardly rectifying potassium channel KCNH2 (Homo sapiens), sequence (Q12809 whole entry, looked up): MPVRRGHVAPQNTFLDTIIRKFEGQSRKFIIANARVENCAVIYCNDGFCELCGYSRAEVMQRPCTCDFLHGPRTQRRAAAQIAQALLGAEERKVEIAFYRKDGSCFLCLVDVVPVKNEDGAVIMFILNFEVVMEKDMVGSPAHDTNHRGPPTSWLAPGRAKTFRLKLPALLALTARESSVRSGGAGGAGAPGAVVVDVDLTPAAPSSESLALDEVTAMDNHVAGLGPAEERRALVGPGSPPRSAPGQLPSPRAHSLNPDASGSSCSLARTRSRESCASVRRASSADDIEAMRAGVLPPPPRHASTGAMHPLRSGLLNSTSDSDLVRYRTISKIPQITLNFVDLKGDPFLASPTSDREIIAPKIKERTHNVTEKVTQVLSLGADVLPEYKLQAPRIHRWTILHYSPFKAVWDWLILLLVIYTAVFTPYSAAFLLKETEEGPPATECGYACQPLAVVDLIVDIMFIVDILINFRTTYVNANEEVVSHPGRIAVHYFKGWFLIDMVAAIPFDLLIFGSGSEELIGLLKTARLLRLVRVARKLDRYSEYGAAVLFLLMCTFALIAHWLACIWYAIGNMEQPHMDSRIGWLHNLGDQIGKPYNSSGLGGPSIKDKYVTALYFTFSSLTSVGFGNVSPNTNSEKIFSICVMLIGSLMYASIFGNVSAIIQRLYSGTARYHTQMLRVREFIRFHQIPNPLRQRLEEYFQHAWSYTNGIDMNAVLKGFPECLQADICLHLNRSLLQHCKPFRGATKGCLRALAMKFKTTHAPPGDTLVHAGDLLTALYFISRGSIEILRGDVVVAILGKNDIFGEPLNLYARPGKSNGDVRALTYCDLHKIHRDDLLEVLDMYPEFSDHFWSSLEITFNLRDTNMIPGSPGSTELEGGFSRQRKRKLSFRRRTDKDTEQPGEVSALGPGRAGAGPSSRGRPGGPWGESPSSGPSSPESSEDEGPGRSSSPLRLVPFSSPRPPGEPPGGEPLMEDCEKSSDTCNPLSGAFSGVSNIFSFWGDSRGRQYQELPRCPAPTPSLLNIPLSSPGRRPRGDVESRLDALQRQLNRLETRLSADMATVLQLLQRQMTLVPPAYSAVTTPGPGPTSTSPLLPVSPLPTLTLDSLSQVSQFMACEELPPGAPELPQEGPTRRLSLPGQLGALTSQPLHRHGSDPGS
How it was run: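 hERG block measured as reduced thallium-dye (FluxOR) fluorescence after stimulation buffer addition, read over 2 min. Cells were hERG-BacMam-transduced U2OS exposed to compound ~10 min […]; concentration-response fitted with Hill equation for AC50.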
Potency is the fitted concentration of half-maximal effect.

Structure (SMILES)	Potency
O=C(CCCCCCC(=O)Nc1ccccc1)NO	inactive
CC(=O)CCCCn1c(=O)c2c(ncn2C)n(C)c1=O	inactive
O=C(NCCN1CCOCC1)c1ccc(Cl)cc1	inactive
CC1(C)O[C@H]2C[C@@H]3[C@H]4CCC5=CC(=O)C=C[C@]5(C)[C@@]4(F)[C@@H](O)C[C@]3(C)[C@]2(C(=O)CO)O1	inactive
CCN(CC)C(=O)c1ccc(O)c(OC)c1	inactive
CCOC(=O)O[C@]1(C(=O)OCCl)CC[C@@H]2[C@H]3CCC4=CC(=O)C=C[C@]4(C)[C@@H]3[C@@H](O)C[C@@]21C	inactive
C[C@@H](O)[C@H]1C(=O)N2C(C(=O)O)=C(S[C@@H]3CN[C@H](C(=O)N(C)C)C3)[C@H](C)[C@H]12	inactive
O=C(O)CCc1nc(-c2ccccc2)c(-c2ccccc2)o1	inactive
C[N+](C)(C)CCCCCC[N+](C)(C)C	inactive
CCN(CC)CCOC(=O)c1ccc(N)cc1	inactive
CCN1CCC[C@H]1CNC(=O)c1cc(S(N)(=O)=O)ccc1OC	inactive
O=C(O)c1c(Cl)c(Cl)c(Cl)c(Cl)c1-c1c2cc(I)c(=O)c(I)c-2oc2c(I)c(O)c(I)cc12	12.6 µM (active)
O=C1NCC2(CCN(CCc3ccccc3)CC2)O1	inactive
Cc1cnc(C(=O)O)c[n+]1[O-]	inactive
